AmpC no deterg: AmpC beta-lactamase inhibition without detergent. P00811. AmpC nitrocefin hydrolysis, absorbance 480 nm, 0.0001% Triton. Potency, µM (series often up to 57.1 µM), for inactives: top-dose activity change, negative = inhibition, hits mostly inhibitors. 0.52% of 330,000 active;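 further: plate controls were no compound for no effect and no enzyme for full effect; nearly all actives have a fitted effect of over 20% in size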
Target sequence (P00811 whole entry, looked up): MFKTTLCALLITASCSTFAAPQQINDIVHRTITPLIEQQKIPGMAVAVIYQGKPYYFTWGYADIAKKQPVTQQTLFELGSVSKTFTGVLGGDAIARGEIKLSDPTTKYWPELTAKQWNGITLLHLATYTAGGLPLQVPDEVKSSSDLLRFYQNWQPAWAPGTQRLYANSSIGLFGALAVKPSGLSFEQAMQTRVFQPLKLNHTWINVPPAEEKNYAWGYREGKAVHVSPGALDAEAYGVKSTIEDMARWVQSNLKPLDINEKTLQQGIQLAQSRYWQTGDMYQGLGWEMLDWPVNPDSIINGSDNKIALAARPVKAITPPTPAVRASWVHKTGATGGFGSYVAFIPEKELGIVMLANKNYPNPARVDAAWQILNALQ
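20 mM phosphate pH 7.0 + 0.01% (detergent screen) or 0.0001% Triton X-100; 5.3 nM AmpC reagent; cpd preinc 15 min RT; nitrocefin (800 uM stock) to start; A480 q20 s × 4 min; Activity was normalised to no-enzyme and no-compound control wells.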
FMDV inh: foot and mouth disease virus antiviral activity; 1.2% of 410,000 active; AID 1159524; FMDV antiviral cell-based qHTS; Potency, µM (titrated, usually from 57.9 µM), inactives show at the highest dose activity change, negative = inhibition, usual class: inhibitors; calls by dose curve; tested in HEK293T cells; further: read-out not given here; nearly all actives have a fitted effect of over 45% in size
AmpC detergent: inhibitors of E. coli AmpC beta-lactamase with detergent; AID 485294; AmpC hydrolysis of nitrocefin, absorbance 480 nm, 0.01% Triton; 0.041% of 370,000 active; P00811; Potency, µM (series often up to 114 µM), without a hit: at the top dose activity change, negative = inhibition, hits mostly inhibitors;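 further: 0% = no-compound wells and -100% = no-enzyme wells; nearly all actives have a fitted effect of over 25% in size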
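AmpC (5.3 nM in the dispensed reagent) in 20 mM phosphate pH 7.0 with 0.01% (detergent screen) or 0.0001% Triton X-100 was preincubated with compounds for 15 min at room temperature. Nitrocefin was then added from an 800 uM solution, and hydrolysis was followed at 480 nm.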
Sm TGR block: S. mansoni TGR enzyme inhibition; 3% of 360,000 active; Potency, µM (top dose mostly 114 µM), without a hit: at the top dose activity change, negative = inhibition, hits mostly inhibitors; purified TGR, DTNB reduction, TNB absorbance 405 nm; Q962Y6; further: nearly all actives have a fitted effect of over 60% in size
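Kinetic colorimetric format: TGR-catalysed, NADPH-driven DTNB reduction monitored via TNB absorbance. Enzyme dispensed at 20 nM; compound exposure 15 min at room temperature before reaction start.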
AMA1-RON2 inh: AMA1-RON2 (P. falciparum) interaction inhibition | AID 720542 | AlphaScreen AMA1-biotinylated RON2 peptide binding | 0.2% of 360,000 active | Potency, µM (highest dose often 58.2 µM), for the others: at the highest dose activity change, negative = inhibition, usual class: inhibitors;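 further: 0% = vehicle wells and -100% = peptide control; nearly all actives have a fitted effect of over 45% in size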
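AMA1 (3D7) with his tag at 25 nM final met compounds first, then biotinylated RON2 peptide at 25 nM; detection used donor plus acceptor beads, 10 µg/mL apiece, read by AlphaScreen after 30 min at room temperature.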
* = called active by the depositor; ? = inconclusive; · = no result shown; ! = a repeat was not active; [ ] = dose if it differs, or a comment. Hits are enriched below; roughly 4.1% of the tested compounds scored in any of these assays. Unless noted, the call rests on the fitted dose curve; in most records, active means well fitted curve in the direction sought with a large enough effect; inconclusive means small, poorly fitted or top-dose-only effect, or another doubt; inactive means no such curve, though single readings can be large; an effect the other way counts as inactive or inconclusive. Unless noted, on the % scale 0 is the no-effect control and ±100 the full control effect; potency means the concentration at half of the fitted maximal effect.

SMILES	AmpC no deterg	FMDV inh	AmpC detergent	Sm TGR block	AMA1-RON2 inh
CCc1ccc(NC(=O)COC(=O)C2(c3ccc(Cl)cc3)CCCC2)cc1	-31.2%	20µM*	-10.4%	-6.8%	28.1%
O=C(NCc1ccc2[nH]c3c(c2c1)CCCC3)c1ccc(S(=O)(=O)N2CCCC2)cc1	-10.4%	0.0%	-13.0%	2.0%	-9.2%
CCOC(=O)c1cccc(Nc2cc(C)nc(C)n2)c1	·	?	15.1%	-0.9%	·
Cc1oc(-c2ccccc2F)nc1CS(=O)(=O)CC(=O)N1CCN(c2ccc(Cl)cc2)CC1	·	15.8µM*	-3.3%	-17.2%	·
Cc1cccc(N2CCN(C(=O)CN3CCOc4ccccc43)CC2C)c1 (centres undefined)	87.2%	?	-4.7%	-21.2%	-21.6%
Cc1cc(C)n(-c2ccc(C(=O)Nc3cccnc3Cl)cc2)n1	-5.6%	4.2%	1.3%	6.9%	11.1%
NC(=O)c1cccc(C[C@H](C(=O)O)N2C(=O)c3ccc(C(=O)O)cc3C2=O)c1	-7.0%	·	?	-5.8%	·
COc1ccc(NC(=O)C2Cc3c(-c4cccc(F)c4)ccnc3O2)cc1OC (centres undefined)	·	15.8µM*	·	·	-24.4%
Cc1nn2c(C)c(C(=O)N3CCN(c4ccc(Cl)cc4)CC3)cnc2c1-c1ccc(F)cc1	·	-6.0%	0.4%	2.3%	·
COc1ccc(/C=N\NC(=O)CNC(=O)C(c2ccccc2)c2ccccc2)cc1[N+](=O)[O-]	3.98µM*	11.8%	-3.5%	-5.2%	-1.7%
CCOC(=O)N1CCC(NC(=O)C2CCCN(C(=O)c3cc4sccc4n3C)C2)CC1 (centres undefined)	0.562µM*	?	-13.5%	1.7%	9.2%
COc1ccc(C)cc1NC(=O)Nc1ccc2c(c1)CCC2	?	-4.0%	-11.3%	-0.9%	0.0%
O=C(NCc1ccc2[nH]c3c(c2c1)CCCC3)N1CCOCC1	65.9%	·	-16.6%	35.5µM*	·
COc1cccc(C2(CC(=O)N3CCCCC3CO)CC(=O)N(C)C2=O)c1 (centres undefined)	·	-10.8%	·	·	·
O=[N+]([O-])C1=CC=C2C(=NC3(CCCCC3)N2O)C1=NC1CCCCC1	-24.9%	·	-5.8%	?	7.0%
N=C1C(c2nc3ccccc3s2)=C(O)CN1NC(=O)c1c[nH]c2ccccc12	15.8µM*	-0.8%	0.5%	·	-15.9%
CC(C)n1cnc2c(NCc3ccccc3)cc(N[C@H](C)CO)cc21	173.5%	8.91µM*	·	·	-11.6%
N#Cc1c(NCCN)nc(-c2ccco2)c2c1CCCC2	22.7%	?	4.8%	7.8%	-4.0%
COc1ccc(-c2ccc(CCC(=O)O)n2NC(N)=O)cc1	-0.2%	-16.4%	-6.6%	44.7µM*	-2.6%
CC1=CC(C)(C)N2C(=O)C3(SCC(=O)N3c3ccc(F)cc3)c3cc(C)cc1c32 (centres undefined)	34.3%	17.8µM*	-12.1%	-1.0%	?
Cc1oc(-c2ccc(Cl)cc2)nc1CS(=O)CC(=O)NCc1ccco1 (centres undefined)	39.4%	-1.4%	-5.1%	?	-3.7%
COc1ccc(-c2cn3c(n2)sc2cc(C(=O)Nc4ccc(C)c(Cl)c4)ccc23)cc1	·	2.2%	17.2%	-2.3%	·
C#CCNC(=O)C1=C[C@H](c2ccc(Br)cc2)C[C@H](OCCCCO)O1	83.8%	-19.6%	-6.2%	15.8µM*	0.7%
CC1CCN(S(=O)(=O)c2ccc3ncn(CC(=O)Nc4ccccc4C(F)(F)F)c(=O)c3c2)CC1	·	-9.6%	-1.2%	7.1%	·
Cc1oc(-c2ccccc2Cl)nc1CS(=O)(=O)CC(=O)NCc1ccc(F)cc1	·	-18.8%	5.2%	44.7µM*	·
SMILES	AmpC no deterg	FMDV inh	AmpC detergent	Sm TGR block	AMA1-RON2 inh
O=C(CNc1ccc2ccccc2c1)N/N=C/c1ccc([N+](=O)[O-])o1	?	15.6%	?	-35.3%	-9.0%
Cc1ccccc1C(=O)Nc1nnc(SCc2cc(=O)c3c(C)ccc(C)c3[nH]2)s1	·	?	-8.8%	14.7%	·
CCOc1ccccc1CNC(=O)c1[nH]c2ccccc2c1Sc1ccccc1	·	-23.8%	2.8%	1.0%	·
CCOc1ccc(CN(C(=O)c2ccco2)C2CCS(=O)(=O)C2)cc1 (centres undefined)	-7.3%	-2.3%	?	-30.0%	5.0%
Cc1ccc(C(C(=O)NC(C)(C)C)N(Cc2ccco2)C(=O)Cn2nnc(-c3cccs3)n2)cc1 (centres undefined)	-24.0%	-22.2%	-0.6%	1.4%	24.6%
COc1ccc(C(=O)CCN2CCN(c3ccccc3F)CC2)cc1	0.4%[2.29 µM]	-6.6%	-1.8%	0.794µM*	-9.0%
COC(=O)[C@@H]1CCCN1C(=O)c1c(OC)cc(=O)n2c1CCN(Cc1c(C)[nH]c3ccccc13)CC2	·	14.1%	·	·	·
CCOC(=O)c1c(-c2ccc(C)o2)csc1NC(=O)CN1CCOCC1	116.8%	0.0%	-0.3%	22.4µM*	16.5%
COc1ccccc1NC(=O)Nc1ccc2c(c1)CCC2	10µM*	54.4%	-1.9%	4.6%	-1.1%
Cc1cccc(-c2nc(CS(=O)CC(=O)NC3CCCCC3)c(C)o2)c1 (centres undefined)	1.9%	33.4%	-9.7%	56.2µM*	-6.2%
CCOC(=O)c1c(C)[nH]c(C(=O)OC)c1CCC(=O)OC	-24.5%	-17.8%	-4.4%	-4.6%	6.8%
CCOC(=O)c1cccc(NC(=O)CC2C(=O)N(c3ccccc3)C(=O)N2Cc2ccco2)c1 (centres undefined)	·	-6.0%	4.5%	-8.7%	·
CC(C)c1nc(SCC(=O)N2CCN(c3ccccc3)CC2)c2c(=O)n(C)c(=O)n(C)c2n1	-13.9%	20µM*	2.6%	-3.9%	-2.3%
CNC(=O)c1sc(N2N=C3/C(=C/c4ccccc4)CCCC3C2c2ccccc2)nc1C (centres undefined)	2.1%	?	-8.2%	-10.6%	19.9%
COCCCNC(=O)CC1Oc2ccccc2NC1=O (centres undefined)	10µM*	-24.8%	?	-0.5%	19.7%
O=S(=O)(c1ccc(NC(=S)N2CCN(c3ccccc3F)CC2)cc1)N1CCOCC1	-20.8%	?	-8.6%	7.3%	-3.4%
CS(=O)(=O)c1ccc(-c2ccc3c(c2)CC(CNC(=O)C2(N4CCOCC4)CCCCC2)O3)cc1 (centres undefined)	·	-11.9%	·	·	·
O=C(Nc1ccc(C(=O)N2CCC(N3CCCC3)CC2)cc1)c1ccc(Br)o1	1.0%	-23.1%	1.6%	25.1µM*	-16.1%
CSc1nnc(NC(=O)c2nc(S(=O)(=O)Cc3ccccc3F)ncc2Cl)s1	-21.8%	7.08µM*	-4.2%	28.2µM*	58.5%
Cc1ccc(-c2csc3ncnc(NCCN4CCOCC4)c23)cc1	122.9%	-6.9%	?	7.1%	0.0%
COC(=O)c1ccc2nc(C3CCCCC3)c(Cc3ccccc3)n2c1	·	-8.8%	·	·	-4.6%
O=C(c1ccc(S(=O)(=O)c2ccc(F)cc2)c([N+](=O)[O-])c1)N1CCCCCC1	13.4%	12.6µM*	-12.1%	?	-14.5%
COc1ccccc1NS(=O)(=O)c1cc(NC(=O)CNC(=O)c2cc(C)cc(C)c2)ccc1C	-48.3%	2.9%	-0.8%	13.7%	13.6%
CCOc1cc2[nH]c(=O)n(CCCCC(=O)N3CCN(c4cccc(Cl)c4)CC3)c(=O)c2cc1OCC	·	25.1µM*	-1.6%	-1.6%	·

Bioassay records: PubChem BioAssay, National Center for Advancing Translational Sciences (NCATS)
